Several values for one entry are separate records, joined by “and”; a condition that tells them apart may be missing. Equal entries are not always repeated. Values without a mark were called inactive. Activity calls are given as the source filed them.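 The calls were made as follows, unless noted: active = z-score of at least 1.8 in each of two replicates, scored against plate mean and spread of sample wells; inactive = the rest.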

The target in the first assay is Mitogen-activated protein kinase 7 (Homo sapiens) (UniProt Q13164). As to the kind of experiment: ERK5 transactivation activators in reporter cells, primary screen, cell-based, HTS (AID 1508626;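 active = luciferase signal above three times the same-plate solvent-only control wells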;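 also: luciferase driven by Gal4-ERK5 fusion binding five Gal4 sites before minimal TATA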). To be noted: HeLa Gal4-ERK5 transactivation, 18 h, at 5 µM, hits give high values.
Sequence of Mitogen-activated protein kinase 7 (Homo sapiens) (Q13164 whole entry, looked up, the tested form may be a part): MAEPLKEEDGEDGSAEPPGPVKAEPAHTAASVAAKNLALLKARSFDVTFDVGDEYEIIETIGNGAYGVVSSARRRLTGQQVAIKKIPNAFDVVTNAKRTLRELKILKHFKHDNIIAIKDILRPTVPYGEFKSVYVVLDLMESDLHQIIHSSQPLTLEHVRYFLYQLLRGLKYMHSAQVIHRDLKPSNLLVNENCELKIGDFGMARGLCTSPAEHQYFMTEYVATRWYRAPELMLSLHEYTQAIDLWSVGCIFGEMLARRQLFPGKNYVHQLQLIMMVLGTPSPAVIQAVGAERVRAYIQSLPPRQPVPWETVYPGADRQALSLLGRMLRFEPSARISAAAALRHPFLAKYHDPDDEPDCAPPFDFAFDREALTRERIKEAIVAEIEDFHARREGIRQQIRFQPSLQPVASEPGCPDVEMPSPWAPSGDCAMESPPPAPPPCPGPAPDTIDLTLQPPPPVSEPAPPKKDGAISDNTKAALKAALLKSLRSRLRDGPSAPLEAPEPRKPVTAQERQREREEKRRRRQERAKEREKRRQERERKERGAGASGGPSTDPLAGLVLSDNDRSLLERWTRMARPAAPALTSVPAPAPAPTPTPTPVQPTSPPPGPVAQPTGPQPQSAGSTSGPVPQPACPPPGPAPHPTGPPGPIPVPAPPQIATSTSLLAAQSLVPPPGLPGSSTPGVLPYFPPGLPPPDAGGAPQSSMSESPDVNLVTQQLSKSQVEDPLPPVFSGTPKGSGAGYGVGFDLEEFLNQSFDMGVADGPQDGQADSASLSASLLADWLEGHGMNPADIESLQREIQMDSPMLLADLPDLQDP
As for `COc1cc(OC)c(C(=O)CCCN2CCCC2)c(OC)c1`, the luciferase signal is 40 AU.
For `COc1ccc2nc(S(=O)Cc3ncc(C)c(OC)c3C)[nH]c2c1` (configuration not stated), the luciferase signal is 68 AU.
Still for that read-out and setting: next, `CC(C)[C@H](N)C(=O)OCCOCn1cnc2c(=O)[nH]c(N)nc21`: 32 AU.
For the compound `C[N+]1(C)[C@@H]2CC(OC(=O)[C@H](CO)c3ccccc3)C[C@H]1[C@@H]1O[C@@H]12` (some centres not stated), the luciferase signal is 32 AU.
`CCN1CCN(C(=O)N[C@@H](C(=O)N[C@@H]2C(=O)N3C(C(=O)O)=C(CSc4nnnn4C)CS[C@H]23)c2ccc(O)cc2)C(=O)C1=O`: the luciferase signal is 88 AU.
On the same count and under the same terms, next, `CCOC(=O)[C@H](CCc1ccccc1)N[C@@H](C)C(=O)N1CCC[C@H]1C(=O)O`: 64 AU.
With `COc1ccc(C(=O)CC(=O)c2ccc(C(C)(C)C)cc2)cc1`, the luciferase signal was 44 AU.
On to `NNc1nncc2ccccc12`, for which the luciferase signal is 280 AU (active).
For `O=NN(CCCl)C(=O)NCCCl`, the luciferase signal is 204 AU.
Regarding `Cc1cn[nH]c1`, the luciferase signal was 44 AU.
On to `COc1ccc2cc3[n+](cc2c1OC)CCc1cc2c(cc1-3)OCO2`, for which the luciferase signal is 64 AU.
With `C#C[C@]1(O)CC[C@H]2[C@@H]3CCc4cc(O)ccc4[C@H]3CC[C@@]21C`, the luciferase signal was 76 AU.
On to `O=c1c(O)c(-c2ccc(O)c(O)c2)oc2cc(O)cc(O)c12`, for which the luciferase signal is 72 AU.
Still for that read-out and setting: to `Nc1nc(=S)c2[nH]cnc2[nH]1` belongs 52 AU; to `CCCN(CCC)C(=O)C(CCC(=O)O)NC(=O)c1ccccc1` (configuration not stated), 108 AU.
With `CC(N)C12CC3CC(CC(C3)C1)C2` (configuration not stated), the luciferase signal is 48 AU.
Take `Oc1ccc(OCc2ccccc2)cc1`: the luciferase signal is 64 AU.
Consider `COC(=O)Nc1nc2ccc(Sc3ccccc3)cc2[nH]1`, for which the luciferase signal is 36 AU.
The same measure, in the same setting: next, `CC(=O)O[C@]1(C(C)=O)CC[C@H]2[C@@H]3C=C(Cl)C4=CC(=O)[C@@H]5C[C@@H]5[C@]4(C)[C@H]3CC[C@@]21C`: 52 AU.
Same read-out and setting: next, `CO[C@@H]1[C@@H](OC(N)=O)[C@@H](O)[C@H](Oc2ccc3c(O)c(NC(=O)c4ccc(O)c(CC=C(C)C)c4)c(=O)oc3c2C)OC1(C)C`: 44 AU; `Nc1ncnc2c1ncn2[C@@H]1O[C@H](CO)[C@@H](O)[C@H]1O`: 112 AU; `Cc1ccc(S(=O)(=O)NC(=O)NN2CC3CCCC3C2)cc1` (configuration not stated): 36 AU.
Regarding `CN(Cc1cc(Br)cc(Br)c1N)C1CCCCC1`, the luciferase signal is 56 AU.
On the same count and under the same terms, next, `O=c1oc2c(O)c(O)cc3c(=O)oc4c(O)c(O)cc1c4c23`: 60 AU; `Cn1c(=O)c2c(ncn2C)n(C)c1=O`: 32 AU.

System in another assay: not listed separately
As to the kind of experiment: viability rescue of complex I mutant cybrids, primary screen, cell-based, galactose medium, ATP luminescence (AID 1645843).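 Also: positive z means more ATP and so rescue of galactose-driven cybrid death.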 Particulars: complex I mutant cybrid cells, 72 h, hits give high values.
In the case of `COc1cc(OC)c(C(=O)CCCN2CCCC2)c(OC)c1`, the z-score is 0.65.
With `CC(C)[C@H](N)C(=O)OCCOCn1cnc2c(=O)[nH]c(N)nc21`, the z-score is 0.625.
The same measure, in the same setting: next, `Cc1ccc(NC(=O)c2ccc(CN3CCN(C)CC3)cc2)cc1Nc1nccc(-c2cccnc2)n1`: -1.09 and -0.785.
Same read-out and setting: next, `O=C(NCCO[N+](=O)[O-])c1cccnc1`: 0.795 and 0.02 and 0.605.
Turning to `Cn1c(NCCN(CCO)CCCc2ccc([N+](=O)[O-])cc2)cc(=O)n(C)c1=O`, the z-score is 0.115 and 0.85.
Take `CCN1CCN(C(=O)N[C@@H](C(=O)N[C@@H]2C(=O)N3C(C(=O)O)=C(CSc4nnnn4C)CS[C@H]23)c2ccc(O)cc2)C(=O)C1=O`: the z-score was -0.045.
Consider `CNNCc1ccc(C(=O)NC(C)C)cc1`, for which the z-score was -0.975 and 0.615.
Regarding `O=C(O)/C=C/c1ccc(Cn2ccnc2)cc1`, the z-score was 0 and 0.26.
Consider `CCOC(=O)[C@H](CCc1ccccc1)N[C@@H](C)C(=O)N1CCC[C@H]1C(=O)O`, for which the z-score was 0.27.
With `O=NN(CCCl)C(=O)NC1CCCCC1`, the z-score is -0.495.
For `NNc1nncc2ccccc12`, the z-score was 0.12.
Same read-out and setting: next, `CN(CCOc1ccc(NS(C)(=O)=O)cc1)CCc1ccc(NS(C)(=O)=O)cc1`: 0.355 and 0.06 and 0.77; `O=NN(CCCl)C(=O)NCCCl`: -0.84.
With `Cc1cn[nH]c1`, the z-score is 0.65.
The same measure, in the same setting: to `O=c1c(O)c(-c2ccc(O)c(O)c2)oc2cc(O)cc(O)c12` belongs -0.695 and -0.855.
As to `COC1=C(OC)C(=O)C(CCCCCCCCCCO)=C(C)C1=O`, the z-score is -1.85 and -2.1.
With `Cc1[nH]c(=O)c(C#N)cc1-c1ccncc1`, the z-score is 0.46 and 0.67 and 0.525.
On the same count and under the same terms, to `CCCN(CCC)C(=O)C(CCC(=O)O)NC(=O)c1ccccc1` (configuration not stated) belongs 0.665; to `CC(N)C12CC3CC(CC(C3)C1)C2` (configuration not stated), 1.03 and -0.17 and -0.24; to `COC(=O)Nc1nc2ccc(Sc3ccccc3)cc2[nH]1`, -1.72.
On the same count and under the same terms, to `CC(=O)O[C@]1(C(C)=O)CC[C@H]2[C@@H]3C=C(Cl)C4=CC(=O)[C@@H]5C[C@@H]5[C@]4(C)[C@H]3CC[C@@]21C` belongs 1.89 and 0.36; to `CCOc1cc(N)c(Cl)cc1C(=O)NCC1CN(Cc2ccc(F)cc2)CCO1` (configuration not stated), 0.725.
For the compound `Cc1ccc(S(=O)(=O)NC(=O)NN2CC3CCCC3C2)cc1` (configuration not stated), the z-score is 0.595.
Consider `CN(Cc1cc(Br)cc(Br)c1N)C1CCCCC1`, for which the z-score was -1.71.
As for `COC(=O)Nc1nc2ccc(C(=O)c3cccs3)cc2[nH]1`, the z-score was -0.685 and -1.18 and -0.46.
With `Cn1c(=O)c2c(ncn2C)n(C)c1=O`, the z-score is 0.3.
For `CN(Cc1cnc2nc(N)nc(N)c2n1)c1ccc(C(=O)N[C@@H](CCC(=O)O)C(=O)O)cc1`, the z-score is -1.06 and -0.71.

The values are drawn from PubChem BioAssay.
